Experimental findings from PubChem BioAssay (Tox21) are described below.

Assay [1] is described as follows: qHTS assay to identify small molecule antagonists of the thyroid receptor (TR) signaling pathway - cell viability counter screen (AID 743064). Note: nearly all actives have a fitted effect of over 50% in size. Note: potency is the fitted concentration of half-maximal effect. In a few lines: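 GH3.TRE-Luc cells, 4 h pre-plating; cpd + T3 1 nM final; 37 °C 23.5 h; CellTiter-Fluor 30 min; fluorescence read.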
The nature of assay [2]: qHTS assay to identify small molecule antagonists of the thyroid receptor (TR) signaling pathway (AID 743065). Note: series mostly up to about 70 µM; nearly all actives have a fitted effect of over 55% in size. The essentials:
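GH3.TRE-Luc rat pituitary cells carrying two TR response elements driving luciferase were plated for 4 h, given compound plus 1 nM T3 (final), and incubated 23.5 h at 37 C. ONE-Glo luminescence measured reporter inhibition; CellTiter-Fluor fluorescence tracked cytotoxicity.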

Assay [3] relates to thyroid hormone receptor (rat, GH3 cells). As to the kind of experiment: qHTS assay to identify small molecule agonists of the thyroid receptor (TR) signaling pathway (AID 743066; calls by dose curve).
Assay [4] concerns the target Estrogen receptor (Homo sapiens) (UniProt P03372). Description: qHTS assay to identify small molecule antagonists of the estrogen receptor alpha (ER-alpha) signaling pathway (AID 743069; active = well fitted curve in the direction sought with a large enough effect in the signal ratio in the repeat runs, not every such curve was filed as active; the % refers to the signal ratio). The essentials: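 HEK293 cells stably carrying an ER-alpha-UAS-bla beta-lactamase reporter were pre-cultured overnight in 2% charcoal-stripped FBS medium. Test compounds in DMSO were added together with 17beta-estradiol for 18 hr at 37C. Read-out was fluorescence after 2 hr with LiveBLAzer B/G FRET substrate at room temperature.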

Assay [5] in a line: qHTS assay to identify small molecule antagonists of the estrogen receptor alpha (ER-alpha) signaling pathway - cell viability counter screen (AID 743074; calls by dose curve; note: nearly all actives have a fitted effect of over 45% in size).
Assay [6] deals with Estrogen receptor (Homo sapiens) (UniProt P03372). Description: qHTS assay to identify small molecule agonists of the estrogen receptor alpha (ER-alpha) signaling pathway (AID 743075; calls by dose curve).
Assay [7] can be described thus: qHTS assay to identify small molecule antagonists of the estrogen receptor alpha (ER-alpha) signaling pathway using the BG1 cell line (AID 743080; calls by dose curve;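 note: BG1 cells stimulated with 17beta-estradiol alongside compound; series mostly up to about 70 µM; nearly all actives have a fitted effect of over 25% in size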). The essentials:
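Luciferase inhibition measured with ONE-Glo after 30 min at RT in BG1Luc4E2 cells given test compounds and 17beta-estradiol for 21.5 h at 37 C; CellTiter-Fluor viability read in the same wells beforehand.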

The nature of assay [8]: qHTS assay to identify small molecule antagonists of the estrogen receptor alpha (ER-alpha) signaling pathway using the BG1 cell line - cell viability counter screen (AID 743081).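 Note: compound given together with 17beta-estradiol as the ER stimulus; nearly all actives have a fitted effect of over 45% in size.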 Note: potency is the fitted concentration of half-maximal effect.
The target of another assay is Aromatase (Homo sapiens) (UniProt P11511). Description: qHTS assay to identify aromatase inhibitors (AID 743083). Note: series mostly up to about 70 µM; nearly all actives have a fitted effect of over 55% in size.
Assay [9] in a line: qHTS assay to identify aromatase inhibitors - cell viability counter screen (AID 743084).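 Note: cells stimulated with testosterone during compound exposure; nearly all actives have a fitted effect of over 55% in size.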 Note: potency is the fitted concentration of half-maximal effect.
Assay [10] addresses Aryl hydrocarbon receptor (Homo sapiens) (UniProt P35869). As to the kind of experiment: qHTS assay to identify small molecule that activate the aryl hydrocarbon receptor (AhR) signaling pathway (AID 743085).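 For activation: HG2L7.5c1 human HepG2 liver cells with stably integrated DRE-driven firefly reporter; series mostly up to about 70 µM.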 Note: nearly all actives have a fitted effect of over 15% in size. Note: potency is the fitted concentration of half-maximal effect. In a few lines:
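Luminescence read-out: ONE-Glo reagent, 30 min at room temperature, in HG2L7.5c1 HepG2 reporter cells treated 24 h at 37C. Viability was measured beforehand by CellTiter-Fluor fluorescence after 30 min at 37C.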

A short description of assay [11]: qHTS assay to identify small molecule that activate the aryl hydrocarbon receptor (AhR) signaling pathway - cell viability counter screen (AID 743086). Note: nearly all actives have a fitted effect of over 45% in size. Note: potency is the fitted concentration of half-maximal effect. The essentials:
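HepG2-AhR-luc (HG2L7.5c1) cells, 4000/well, were preincubated 5 h at 37C, exposed to compound in qHTS format for 24 hr at 37C, then given CellTiter-Fluor for 30 min; viability was read as fluorescence in the reporter wells.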

The target in assay [12] is Peroxisome proliferator-activated receptor gamma (Homo sapiens) (UniProt P37231). As to the kind of experiment: qHTS assay to identify small molecule agonists of the peroxisome proliferator-activated receptor gamma (PPARg) signaling pathway (AID 743094; active = well fitted activation curve with a large enough effect in the signal ratio in the repeat runs, not every such curve was filed as active; the % refers to the signal ratio). The essentials:
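Following 5 h plating at 37C, PPARg-bla HEK293H cells receive compound or DMSO for 17 h; fluorescence intensity is recorded after LiveBLAzer B/G loading for 1 h at room temperature.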

Assay [13] has the same target. As to the kind of experiment: qHTS assay to identify small molecule antagonists of the peroxisome proliferator-activated receptor gamma (PPARg) signaling pathway (AID 743191; calls by dose curve; note: series mostly up to about 63 µM; nearly all actives have a fitted effect of over 30% in size). The essentials:
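GeneBLAzer PPARg UAS-bla HEK293H cells carrying a UAS-driven beta-lactamase reporter were plated at 3000 cells/well, preincubated 5 h at 37C, then given compound for 17 h at 37C; LiveBLAzer B/G FRET substrate was read after 1 h at room temperature.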

Assay [14] is described as follows: qHTS assay to identify small molecule antagonists of the peroxisome proliferator-activated receptor gamma (PPARg) signaling pathway - cell viability counter screen (AID 743194). Note: nearly all actives have a fitted effect of over 55% in size. In a few lines:
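PPARg-UAS-bla HEK293H cells were plated, rested 5 h at 37 C, then treated with compounds plus rosiglitazone (50 nM final) for 17 h at 37 C; viability was then read by CellTiter-Glo luminescence after 30 min at room temperature.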

Assay [15] can be described thus: qHTS assay for small molecule agonists of the antioxidant response element (ARE) signaling pathway (AID 743202; active = well fitted activation curve with a large enough effect in the signal ratio in the repeat runs, not every such curve was filed as active; the % refers to the signal ratio). In a few lines:
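Read-out: LiveBLAzer B/G FRET substrate fluorescence after 2 h at room temperature, following 16 h compound treatment at 37 C of HepG2 cells carrying an ARE-driven beta-lactamase reporter.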

Assay [16] can be described thus: qHTS assay for small molecule agonists of the antioxidant response element (ARE) signaling pathway - cell viability counter screen (AID 743203; calls by dose curve; note: nearly all actives have a fitted effect of over 55% in size). In a few lines: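 Compounds in DMSO were pinned onto ARE-bla HepG2 cells plated 5 hrs earlier at 2,000 cells/well. Sixteen hours later at 37C/5% CO2, CellTiter-Glo was added and luminescence measured after 30 min at room temperature.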

Assay [17] in a line: qHTS assay for small molecule activators of the heat shock response signaling pathway - cell viability counter screen (AID 743209). Note: nearly all actives have a fitted effect of over 50% in size. In a few lines: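 Counter screen for cytotoxicity in HeLa HSE-bla reporter cells. Treatment was 5 h at 37 C; viability was detected by luminescent ATP assay (CellTiter-Glo) in the same wells as the beta-lactamase read.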
The nature of assay [18]: qHTS assay for small molecule activators of the heat shock response signaling pathway (AID 743210; active = well fitted activation curve with a large enough effect in the signal ratio in the repeat runs, with a control signal flat, not every such curve was filed as active; the % refers to the signal ratio; note: series mostly up to about 63 µM). In a few lines:
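HSE-bla HeLa cells (beta-lactamase reporter under heat shock response elements) were exposed to compounds for 5 h at 37 C, then loaded with LiveBLAzer B/G FRET substrate for 2.5 h at room temperature before fluorescence reading.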

The target in assay [19] is Estrogen receptor (Homo sapiens) (UniProt P03372). Description: qHTS assay to identify small molecule agonists of the estrogen receptor alpha (ER-alpha) signaling pathway using the BG1 cell line (AID 743079). Note: nearly all actives have a fitted effect of over 20% in size.

Values joined by “and” are separate entries in the source; they are usually repeats but may differ in a detail not shown here. Equal entries are not always repeated. Inconclusive results are not listed. Some structures have more than one record in an assay (separate samples or runs), and their calls can disagree. Active and inactive are the calls of the source. Unless noted, calls come from the whole dose curve; as a rule, active = well fitted curve in the direction sought with a large enough effect in the repeat runs; inconclusive = weak or mixed curves; inactive = no such curve, though single readings can be large; an effect the other way counts as inactive or inconclusive.

Peroxisome proliferator-activated receptor gamma (Homo sapiens), sequence (P37231 whole entry, looked up): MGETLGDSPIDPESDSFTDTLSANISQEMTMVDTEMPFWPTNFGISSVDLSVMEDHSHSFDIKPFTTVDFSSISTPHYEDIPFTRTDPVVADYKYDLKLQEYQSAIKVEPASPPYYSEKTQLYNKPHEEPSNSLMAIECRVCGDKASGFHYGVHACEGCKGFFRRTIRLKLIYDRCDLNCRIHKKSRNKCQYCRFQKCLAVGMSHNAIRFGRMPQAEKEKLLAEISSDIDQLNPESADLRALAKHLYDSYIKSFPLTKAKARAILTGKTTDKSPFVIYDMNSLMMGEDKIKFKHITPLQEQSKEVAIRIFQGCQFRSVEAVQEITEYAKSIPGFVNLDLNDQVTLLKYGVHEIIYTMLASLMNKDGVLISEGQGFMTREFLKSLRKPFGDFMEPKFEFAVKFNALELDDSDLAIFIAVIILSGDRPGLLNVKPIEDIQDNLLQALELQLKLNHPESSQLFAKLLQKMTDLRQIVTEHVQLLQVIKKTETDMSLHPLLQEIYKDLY
Aromatase (Homo sapiens), sequence (P11511 whole entry, looked up): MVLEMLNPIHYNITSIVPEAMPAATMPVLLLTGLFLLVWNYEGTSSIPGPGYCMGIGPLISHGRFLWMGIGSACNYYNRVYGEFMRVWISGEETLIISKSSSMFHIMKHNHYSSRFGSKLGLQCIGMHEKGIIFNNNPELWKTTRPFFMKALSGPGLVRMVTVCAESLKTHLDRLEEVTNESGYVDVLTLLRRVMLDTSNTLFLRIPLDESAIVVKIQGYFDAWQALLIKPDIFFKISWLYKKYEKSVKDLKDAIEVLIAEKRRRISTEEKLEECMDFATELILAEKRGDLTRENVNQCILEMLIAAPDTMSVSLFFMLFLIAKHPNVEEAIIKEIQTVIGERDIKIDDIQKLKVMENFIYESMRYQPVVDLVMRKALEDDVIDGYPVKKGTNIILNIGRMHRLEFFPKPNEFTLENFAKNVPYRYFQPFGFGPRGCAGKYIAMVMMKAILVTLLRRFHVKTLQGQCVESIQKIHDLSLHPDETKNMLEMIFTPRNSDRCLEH
Estrogen receptor (Homo sapiens), sequence (P03372 whole entry, looked up): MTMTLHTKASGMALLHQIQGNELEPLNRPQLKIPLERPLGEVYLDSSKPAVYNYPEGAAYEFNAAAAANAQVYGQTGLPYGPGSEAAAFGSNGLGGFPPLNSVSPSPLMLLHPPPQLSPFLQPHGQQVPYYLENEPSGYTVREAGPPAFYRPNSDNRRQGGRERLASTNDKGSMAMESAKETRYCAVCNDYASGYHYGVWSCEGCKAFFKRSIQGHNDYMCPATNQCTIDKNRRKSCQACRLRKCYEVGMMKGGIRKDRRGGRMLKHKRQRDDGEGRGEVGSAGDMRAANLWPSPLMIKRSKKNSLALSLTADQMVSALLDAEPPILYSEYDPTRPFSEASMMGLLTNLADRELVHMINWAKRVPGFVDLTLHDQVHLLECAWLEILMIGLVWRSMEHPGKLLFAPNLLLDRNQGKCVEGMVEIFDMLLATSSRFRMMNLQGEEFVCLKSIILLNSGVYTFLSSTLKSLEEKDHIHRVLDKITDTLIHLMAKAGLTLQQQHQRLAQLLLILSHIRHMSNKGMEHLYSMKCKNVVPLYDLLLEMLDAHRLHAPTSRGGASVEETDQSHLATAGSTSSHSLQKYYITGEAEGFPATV
Aryl hydrocarbon receptor (Homo sapiens), sequence (P35869 whole entry, looked up): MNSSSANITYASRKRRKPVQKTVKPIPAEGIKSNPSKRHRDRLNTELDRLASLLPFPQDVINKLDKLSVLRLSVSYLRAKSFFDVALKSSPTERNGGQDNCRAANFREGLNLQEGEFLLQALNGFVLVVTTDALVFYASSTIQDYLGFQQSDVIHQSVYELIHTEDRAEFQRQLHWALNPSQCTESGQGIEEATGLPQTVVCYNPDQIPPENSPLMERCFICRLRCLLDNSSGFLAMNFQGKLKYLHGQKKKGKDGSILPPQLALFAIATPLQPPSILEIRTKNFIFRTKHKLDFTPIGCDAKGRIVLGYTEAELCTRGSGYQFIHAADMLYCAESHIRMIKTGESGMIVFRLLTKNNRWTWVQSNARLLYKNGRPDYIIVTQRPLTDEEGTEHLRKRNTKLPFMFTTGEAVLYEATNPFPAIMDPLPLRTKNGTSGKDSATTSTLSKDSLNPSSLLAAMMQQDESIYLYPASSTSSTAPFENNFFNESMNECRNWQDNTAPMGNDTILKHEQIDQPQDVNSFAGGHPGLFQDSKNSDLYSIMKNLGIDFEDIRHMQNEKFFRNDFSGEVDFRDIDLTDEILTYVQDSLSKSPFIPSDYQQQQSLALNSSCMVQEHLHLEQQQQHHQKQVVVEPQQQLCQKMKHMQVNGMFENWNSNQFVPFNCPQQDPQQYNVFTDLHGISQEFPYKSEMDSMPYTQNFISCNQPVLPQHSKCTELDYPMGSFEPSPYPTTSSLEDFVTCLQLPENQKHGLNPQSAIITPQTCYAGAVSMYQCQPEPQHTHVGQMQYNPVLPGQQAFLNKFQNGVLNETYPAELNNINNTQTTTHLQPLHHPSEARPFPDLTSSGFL

Regarding `CCCCCCO`, the Potency entry (in assay [1]; in assay [2]; in assay [4]; in assay [6]; in assay [8]; in the assay with Aromatase (Homo sapiens)) was “inactive” throughout. The Potency result in assay [9], in [10], in [11], in assay [15] and in assay [16] was “inactive” throughout. Moreover, the call in assay [3], in [5], in assay [7], in assay [12], in assay [13] and in assay [14] was inactive. The compound was called inactive in [17] and in assay [18].
For `CNC(=O)Oc1ccc2c(c1)[C@]1(C)CCN(C)[C@@H]1N2C`, the Potency result (in assay [1]; in [2]; in [6]; in [19]; in assay [8]; with Aromatase (Homo sapiens)) was “inactive” each time. For the same compound, the Potency entry in [9], in assay [11], in assay [15] and in [16] was “inactive” each time. Moreover, the result in [3], in assay [5], in assay [7], in [12], in assay [14] and in assay [17] was inactive. Besides, the result in assay [18] was inactive.
As for `COc1ccc(N)c(C)c1`, the Potency entry (in assay [1]; in assay [2]; in [4]; in [6]; in assay [8]; with Aromatase (Homo sapiens)) was “inactive” throughout. Also, the Potency entry in [9], in assay [10], in assay [11], in assay [15] and in [16] was “inactive” in each case. The compound was classed as inactive in [3], in assay [5], in assay [7], in assay [14], in assay [17] and in [18].
In the case of `CC(=O)Oc1ccc(C)cc1`, the Potency entry (in assay [1]; in assay [2]; in assay [6]; in [19]; in assay [8]; with Aromatase (Homo sapiens)) was “inactive” throughout. The Potency entry in assay [9], in [10], in assay [11] and in assay [15] was “inactive” each time. Further, the call in assay [3], in assay [5], in assay [7], in assay [12], in assay [14] and in assay [17] was inactive. In assay [18], the compound was called inactive.
Take `CN(C)c1ccc(O)c2c1C[C@H]1C[C@H]3[C@H](N(C)C)C(=O)C(C(N)=O)=C(O)[C@@]3(O)C(=O)C1=C2O`: the Potency result (in assay [1]; in assay [2]; in [6]; in assay [19]; in assay [8]; with Aromatase (Homo sapiens)) was “inactive” throughout. The Potency entry in assay [9], in assay [11], in [15] and in assay [16] was “inactive” in each case. Besides, the result in assay [3], in [5], in assay [7], in assay [14], in [17] and in assay [18] was inactive. Moreover, the Potency result in assay [10] is “inactive and 7.7 µM (active)”.
Turning to `OC1C(O)C(O)C(O)C(O)C1O` (stereo unspecified), the Potency entry (in [1]; in [2]; in assay [6]; in assay [19]; in assay [8]; in the assay with Aromatase (Homo sapiens)) was “inactive” throughout. Besides, the Potency entry in assay [9], in assay [10], in [11], in assay [15] and in assay [16] was “inactive” each time. Also, the result in assay [3], in [5], in assay [7], in assay [12], in [13] and in assay [14] was inactive. The call in assay [17] and in assay [18] was inactive.
In the case of `CC(=O)CC(C)(C)O`, the Potency result (in [1]; in assay [2]; in assay [6]; in assay [19]; in assay [8]; in the assay with Aromatase (Homo sapiens)) was “inactive” in each case. For the same compound, the Potency result in [9], in [11], in [15] and in [16] was “inactive” each time. The outcome in assay [3], in [5], in assay [7], in assay [12], in assay [14] and in [17] was inactive. Also, in [18], the call was inactive.
On to `O=S(=O)(O)c1ccc(N=Nc2c(O)ccc3cc(S(=O)(=O)O)ccc23)cc1`, for which the Potency was 30.8 µM (active) and 27.3 µM (active) in assay [1]; 27.4 µM (active) and 27.3 µM (active) in assay [8]; 15.4 µM (active) and 19.3 µM (active) in [9]; 13.7 µM (active) and 8.63 µM (active) in assay [11]. Moreover, the Potency entry (in assay [2]; in assay [4]; in assay [6]; in [19]; with Aromatase (Homo sapiens); in assay [10]) was “inactive” each time. The Potency result in assay [15] and in assay [16] was “inactive” in each case. For the same compound, the compound was called inactive in [3], in assay [5], in assay [7], in assay [14], in [17] and in assay [18].
